Data from PubChem BioAssay AID2685 (National Center for Advancing Translational Sciences (NCATS), 2010).
Out of some 320,000 compounds screened, about 2,100 (0.66%) were called active. Not shown: some 53% with an inconclusive outcome. The sample holds actives, similar compounds and a random draw of the others, so the mix is not that of the screen. Calls come from the whole dose curve; as a rule, active = well fitted inhibition curve with a large enough effect in the signal ratio, with a control signal flat (not every such curve was filed as active); inconclusive = small, poorly fitted or top-dose-only effect, or effect the other way, or a change in a side signal; inactive = flat fitted curve, though single readings scatter; the % refers to the signal ratio.

Assay: qHTS Assay for Lipid Storage Modulators in Drosophila S3 Cells;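 for cell number change: cells counted by Cell Tracker Red CMTPX staining in the red channel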; for lipid storage change, negative = inhibition: % is set by controls: 0 for no effect and ±100 for the full control effect
Settings: BODIPY lipid droplet fluorescence, 18-24 h, cells fed with added oleic acid; cell number change: measured here: cell count max response; series mostly up to 46.1 µM; lipid storage change, negative = inhibition: at the top concentration
Outline: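 Drosophila S3 cells loaded with oleic acid (400 uM, as added) and compounds at several concentrations; lipid droplets imaged by 488-nm laser-scanning cytometry, 500–530 nm intensity and object ratio to cell channel. Percent activity normalized to 20 uM Triacsin C.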
Potency is the fitted concentration of half-maximal effect.

Row | SMILES | lipid storage change, negative = inhibition | cell number change | Potency | outcome
1 | COC(=O)C1=C(C)C(c2cccs2)NC(=O)N1C (configuration not stated) | – | 10.6% | – | inactive
2 | Fc1ccc(CNn2cnnc2SCc2ccc(F)cc2)cc1 | 5.62% (inactive) | 9.34% | – | –
3 | OCCC1CN(Cc2ccncc2)CCN1C1CCCC1 (configuration not stated) | -2.02% (inactive) | -1.79% | – | –
4 | CCOc1cc(/C=C2\SC(=S)N(N3CCOCC3)C2=O)ccc1O | -7.43% (inactive) | -15.1% | – | –
5 | O=c1cc(CO)oc(C(Nc2ccccn2)c2ccccc2Cl)c1O (configuration not stated) | -1.26% (inactive) | -7.74% | – | –
6 | CN(C)c1nc(NCc2ccccc2)nc(N/N=C/c2ccc(Br)cc2)n1 | -0.957% (inactive) | -3.42% | – | –
7 | CC(=O)CCc1oc2ccc(C)cc2c1-c1ccccc1 | 20.7% (inactive) | 1.81% | – | –
8 | Cc1cccc(OCC(=O)Nc2ccc(S(=O)(=O)Nc3cc(C)nc(C)n3)cc2)c1 | 1.01% (inactive) | 13.6% | – | –
9 | COC(=O)c1cc(C(=O)N2CCc3ccccc32)cc([N+](=O)[O-])c1 | 8.69% (inactive) | 3.51% | – | –
10 | O=C(CNC(=O)c1ccc(Br)o1)Nc1ncccc1O | – | – | – | inactive
11 | CCn1nc(C)c(CN2CCCC(CO)(Cc3ccccc3)C2)c1C (configuration not stated) | -2.88% (inactive) | 6.82% | – | –
12 | Cc1cc(OCC(=O)Nc2ccccn2)c2c(C)c(C)c(=O)oc2c1 | – | -10.4% | 7.31 µM (active) | –
13 | CCCNC(=O)C1CCC(CNS(=O)(=O)c2cccc3nsnc23)CC1 (configuration not stated) | -7.4% (inactive) | – | – | –
14 | COc1ccc(/C=C/C(=O)N2CCNC(=O)C2)c(OC)c1 | -28.8% (inactive) | – | – | –
15 | CCCN1C(=O)S/C(=C\c2ccc(N3CCOCC3)cc2C)C1=O | -5.29% (inactive) | -13.4% | – | –
16 | COC(=O)c1ccc(Cl)c(NC(=O)CN(c2ccccc2)S(=O)(=O)c2ccc(OC)cc2)c1 | -4.68% (inactive) | -1.49% | – | –
17 | Cc1cc2c(cc1S(=O)(=O)N(C)c1ccccc1)n(C)c(=O)n2C | -21.6% (inactive) | 9.55% | – | –
18 | Cc1nn(C)c(C)c1/C=N/NC(=O)CCn1nc(C)c([N+](=O)[O-])c1C | 9.31% (inactive) | -10.6% | – | –
19 | O=C(c1ccc(F)cc1)C1CCN(Cc2ccc(F)cc2)CC1 | 23.9% (inactive) | 16.1% | – | –
20 | Cc1ccc(S(=O)(=O)N2CCC(C(=O)OCC(=O)N3CC(=O)Nc4ccccc43)CC2)cc1 | -0.226% (inactive) | 8.87% | – | –
21 | CC1Cc2ccccc2C(CCc2ccccc2)=N1 (configuration not stated) | -0.249% (inactive) | -1.48% | – | –
22 | Cc1ccc(C(=O)Nc2cccc(C(=O)NC3CCCC3)c2)cc1 | – | 21.4% | 14.6 µM (active) | –

Row | SMILES | lipid storage change, negative = inhibition | cell number change | Potency | outcome
23 | Cc1cc(NC(=O)CCC(=O)N(CC(=O)NCC2CCCO2)c2ccc3c(c2)OCCO3)no1 (configuration not stated) | 1.58% (inactive) | 10.4% | – | –
24 | COc1cccc(CNC(=O)c2ccc(C(=O)NCc3cccc(OC)c3)cc2)c1 | 16.4% (inactive) | – | – | –
25 | Cc1cc(NS(=O)(=O)c2ccc(NC(=O)CSc3nc4ncccc4[nH]3)cc2)nc(C)n1 | -7.33% (inactive) | -9.17% | – | –
26 | COc1ccc(NC(=O)Cc2ccc(C)c(C)c2)cc1Cl | -18.4% (inactive) | -32.8% | – | –
27 | CC(c1ccccc1)C1C(C#N)=C(N)OC2=C1C(=O)CC(C)(C)C2 (configuration not stated) | – | – | – | inactive
28 | O=C(Nc1nc2c(Cl)cccc2s1)c1ccc([N+](=O)[O-])o1 | – | -16.1% | 11.6 µM (active) | –
29 | COc1cccc(-c2cc(C(=O)NCC3CCCO3)c3ccccc3n2)c1 (configuration not stated) | 23.6% (inactive) | – | – | –
30 | CCOC(=O)c1cccc(NS(=O)(=O)Cc2ccccc2)c1 | -7.72% (inactive) | -5.1% | – | –
31 | Cc1cc(Nc2ccc(Cl)cc2)nc(-c2ccccc2O)n1 | – | 25.5% | – | inactive
32 | CNc1c(NS(=O)(=O)c2ccc(OC)c(Cl)c2)c(=O)oc2ccccc12 | – | -27.3% | 16.4 µM (active) | –
33 | Cc1cccc(N(C)S(=O)(=O)c2cc3c(cc2C)n(C)c(=O)c(=O)n3C)c1 | – | -12.7% | 13 µM (active) | –
34 | COc1cc(S(=O)(=O)N(C)C)ccc1F | – | -10.1% | – | inactive
35 | CN(CC(=O)Nc1ccc(Cl)c(Cl)c1)C(=O)CNC(=O)Cc1ccccc1 | 19% (inactive) | -4.02% | – | –
36 | O=C(CN1C(=O)NC2(CCCCCCC2)C1=O)Nc1ccc(Cl)cc1 | 26.3% (inactive) | 27.1% | – | –
37 | Cc1ccc(NC(=O)c2cn(CCC#N)nc2-c2cccs2)c([N+](=O)[O-])c1 | -1.84% (inactive) | -4.62% | – | –
38 | COc1ccc(OC)c(NC(=O)CCN2CCCCC2)c1 | -44.8% (inactive) | -3.94% | – | –
39 | COc1ccc(NC(=O)/C=C/c2ccc(Br)o2)cn1 | 0.369% (inactive) | 2.5% | – | –
40 | CCCCn1c(CN2CCN(c3ccc(F)cc3)CC2)nc2c1c(=O)n(C)c(=O)n2C | 5.72% (inactive) | 2.55% | – | –
41 | CCOC(=O)C1Cc2ccccc2C(=O)O1 (configuration not stated) | -4.22% (inactive) | 3.62% | – | –
42 | CC(C)(C)c1ccc(C(=O)NCc2ccccc2)cc1 | -22.5% (inactive) | -10.5% | – | –
43 | CC(C)c1ccc(NC(=O)C2C3C=CC4(O3)C2C(=O)N(CCCN2CCCCC2)C4C(=O)NC2CCCCC2)cc1 (configuration not stated) | – | 2.7% | – | inactive
44 | Cc1cc(C)c(-c2csc(NC(=O)/C=C/c3cccs3)n2)c(C)c1 | – | -27.5% | 16.4 µM (active) | –

Row | SMILES | lipid storage change, negative = inhibition | cell number change | Potency | outcome
45 | CCN(CC)CCNC(=O)CCc1n[nH]c(=O)c2ccccc12 | -5.8% (inactive) | -11.1% | – | –
46 | CCn1c(SCC(=O)Nc2nccs2)nnc1-c1ccc(C)cc1 | -3.09% (inactive) | -13.5% | – | –
47 | CC12C(=O)N(n3cnnc3)C(=O)C1C1C=CC2C1 (configuration not stated) | – | 2.58% | 18.4 µM (active) | –
48 | CC(C)(C)c1cc(N2CCOCC2)n2ncc(-c3ccccc3)c2n1 | 6.85% (inactive) | -9.44% | – | –
49 | O=CN1CCN(C(=O)C(=O)c2cn(CC(=O)N3CCCCC3)c3ccccc23)CC1 | 5.33% (inactive) | 4.31% | – | –
50 | COc1cc(OC)c(CN2CCCN(C)CC2)cc1Br | 8.41% (inactive) | 15.5% | – | –
51 | Cc1ccccc1NC(=S)NC(C)CCc1ccccc1 (configuration not stated) | -12% (inactive) | -4.86% | – | –
52 | COc1cccc2c1OC1(C)CC2NC(=O)N1c1cccc(C(=O)N2CCN(c3ccccc3)CC2)c1 (configuration not stated) | – | 3.44% | – | inactive
53 | CCC1CCCCN1C(=O)CNCC1CCCO1 (configuration not stated) | – | 14.6% | – | inactive
54 | CCc1cccc(OCC(=O)Nc2ccccc2N2CCCC2)c1 | – | -24.4% | – | inactive
55 | COc1ccccc1CCC(=O)OC(C)C(=O)Nc1c(C)n(C)n(-c2ccccc2)c1=O (configuration not stated) | -5.33% (inactive) | – | – | –
56 | O=C(O)CCCC(=O)N1CCOCCOCCOCCOCC1 | -7% (inactive) | 22.2% | – | –
57 | CCCn1c(NC(=O)c2ccc(C)cc2)nc2ccccc21 | – | – | – | inactive
58 | O=C(Nc1ccccc1)C1C(c2ccccc2)C1(Cl)Cl (configuration not stated) | -7.1% (inactive) | -2.33% | – | –
59 | CC(OC(=O)CNC(=O)c1ccc(Cl)cc1)C(=O)NC1CCCCC1C (configuration not stated) | -18.8% [at 0.0737 µM] (inactive) | 3.37% | – | –
60 | COc1ccc(NC(=O)CCN2CCCC(C)C2)cc1 (configuration not stated) | 0.0368% (inactive) | 17% | – | –
61 | C/C(=N\NC(=O)Cc1cccn1C)c1ccc([N+](=O)[O-])cc1 | – | 2.69% | – | inactive
62 | CC(C)N1C/C(=C/c2ccsc2)C(=O)/C(=C/c2ccsc2)C1 | – | -15.9% | 14.6 µM (active) | –
63 | COc1ccc(C(=O)N/N=c2\oc3ccccc3cc2C(=O)NCc2ccccc2)cc1 | 12.1% (inactive) | 2.22% | – | –
64 | CCN(/C=N/S(=O)(=O)c1ccc(Cl)cc1)CC | -5.13% (inactive) | 6.24% | – | –
65 | C[C@H](NC(=O)c1nc[nH]c1C(=O)NCc1ccccc1)C(=O)OC(C)(C)C | – | -10.1% | – | inactive
66 | CCC(C)OC(=O)C1=C(C)OC23OC(N)=C(C#N)C12C(=O)c1ccccc13 (configuration not stated) | -4.01% (inactive) | 2.42% | – | –

Row | SMILES | lipid storage change, negative = inhibition | cell number change | Potency | outcome
67 | CC(C)CC(=O)Nc1ccc(C(=O)CN2CCN(c3ccc(O)cc3)CC2)cc1 | – | -10.4% | 4.61 µM (active) | –
68 | O=C(NCCN1C(=O)S/C(=C\c2ccc(F)cc2)C1=O)c1cccc(S(=O)(=O)N2CCOCC2)c1 | – | – | 13 µM (active) | –
69 | O=C(CCl)Nc1c2c(nn1-c1ccccc1)CSC2 | – | -21.4% | 20.6 µM (active) | –
70 | Clc1ccc(OCc2nnc3n2CCCCC3)c(Cl)c1 | 4.84% (inactive) | – | – | –
71 | O=C(NCc1ccccc1Cl)C1CCC(=O)N(CCCN2CCCC2=O)C1 (configuration not stated) | -1.29% (inactive) | -14.7% | – | –
72 | O=S(=O)(NCC(c1ccco1)N1CCN(c2ccccc2F)CC1)c1ccc2c(c1)OCCO2 (configuration not stated) | – | – | 23.1 µM (active) | –
73 | Cc1ccc(/C=N/NC(=O)c2ccc(C(=O)N/N=C/c3ccc(C)s3)o2)s1 | -1.54% (inactive) | 10.7% | – | –
74 | Cc1cc(C)cc(NC(=O)c2sc3nc4n(c(=O)c3c2C)CCC4)c1 | – | -23.1% | 18.4 µM (active) | –
75 | COc1ccc(-c2nc(CN3CCC(C(=O)NCC4CCCO4)CC3)c(C)o2)cc1OC (configuration not stated) | – | – | – | inactive
76 | CCCn1c(SCC(=O)Nc2nnc(C)s2)nnc1-c1ccoc1C | 9.42% (inactive) | -14% | – | –
77 | O=C(Cc1ccccc1Cl)NCCCn1ccnc1 | -1.3% (inactive) | -1.19% | – | –
78 | Cc1cc(C)n2nc(C(=O)NNC(=O)c3ccc(Cl)cc3)nc2n1 | – | -28% | 18.4 µM (active) | –
79 | Cc1ccc(NC(=O)COC(=O)CSC(=S)N2CCOCC2)cc1C | 5.57% (inactive) | 1.5% | – | –
80 | Cc1ccc(NC2=NCCC2)cc1Cl | -2.15% (inactive) | – | – | –
81 | Cc1cc(C)c2c(CN3CC(C)OC(C)C3)cc(=O)oc2c1C (configuration not stated) | – | -15.5% | – | inactive
82 | Cc1ccc(C(C)C)c(OCCN2CCc3ccccc3C2)c1 | -43.6% (inactive) | -16.4% | – | –
83 | COc1cccc(C2/C(=C(/O)c3ccc4c(c3)OCO4)C(=O)C(=O)N2CCN2CCOCC2)c1 (configuration not stated) | -7.15% (inactive) | 25.8% | – | –
84 | COC(=O)Nc1c(C(=O)OC)cc(OC)c(OC)c1OC | – | -8.23% | 16.4 µM (active) | –
85 | O=C(NCC1CCCO1)c1ccc2c(c1)C(=O)N(c1cccc([N+](=O)[O-])c1)C2=O (configuration not stated) | – | -9.52% | 0.82 µM (active) | –
86 | Cc1ccc(C)n1NC(=O)c1cccc(Cl)c1 | – | – | 20.6 µM (active) | –
87 | O=S(=O)(Cc1ccccc1)Nc1ccc(S(=O)(=O)N2CCCC2)cc1 | 12.9% (inactive) | -4.32% | – | –
88 | CCc1ccc(CNC(=O)C2CCN(S(=O)(=O)N3CC(C)CC(C)C3)CC2)cc1 (configuration not stated) | -15.9% (inactive) | 14.3% | – | –
